This is part of a sample that, as a whole, favours compounds with a hit. Of some 83,000 tested, about 20% had one in any assay.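 How to read the values: 0–100, growth inhibition (40 = 60% inhibited); 0, no net growth; -100 to 0, cell death (-40 = 40% of starting cells died; -100 = all dead).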 Activity calls are given as the source filed them. Rule for the calls: active = growth percent below 10; inactive = the rest.
How the values were obtained:
Assay in all cases: NCI-60 one-dose screen, 48 h (100 = growth as untreated, 0 = no growth, -100 = all killed)
Settings in all cases: 10 µM unless noted
T-47D breast = tested on: T-47D breast
BT-549 breast = tested on: BT-549 breast
MDA-MB-435 melanoma = tested on: MDA-MB-435 melanoma
SW-620 colon = tested on: SW-620 colon
MCF7 breast = tested on: MCF7 breast
HCT-116 colon = tested on: HCT-116 colon
HCC-2998 colon = tested on: HCC-2998 colon
KM12 colon = tested on: KM12 colon

Measured: growth

CSc1nn2c(-c3cc4cc(Br)ccc4oc3=O)ccnc2c1C#N
inactive: T-47D breast 99.7% | BT-549 breast 105% | MDA-MB-435 melanoma 101% | SW-620 colon 103% | MCF7 breast 94.9% | HCT-116 colon 94.3% | HCC-2998 colon 102% | KM12 colon 107%

O=C(O)COc1ccc(F)cc1
inactive: T-47D breast 104% | BT-549 breast 119% | MDA-MB-435 melanoma 108% | SW-620 colon 112% | MCF7 breast 95.8% | HCT-116 colon 103% | HCC-2998 colon 103% | KM12 colon 103%

Oc1c(Cl)cc(Cl)c2ccc(CN3CCNCC3)nc12
inactive: T-47D breast 43.6% | BT-549 breast 82.2% | MDA-MB-435 melanoma 58.6% | SW-620 colon 26.6% | MCF7 breast 34.4% | HCT-116 colon 32.6% | HCC-2998 colon 60.1% | KM12 colon 49.6%

CN1CCN(Cc2ccc(NC(=O)c3cncc(C#Cc4cnc(N)c5ccc(C#N)cc45)c3)cc2C(F)(F)F)CC1
inactive: T-47D breast 10.4% | BT-549 breast 37.3% | HCC-2998 colon 32.6%
active: MDA-MB-435 melanoma -74.3% | SW-620 colon -41.3% | MCF7 breast -60.8% | HCT-116 colon -65.7% | KM12 colon -85.1%

COc1cc2c(c(OC)c1OC)CCC(c1cccc(C(=O)Nc3ccc([N+](=O)[O-])cc3)c1)O2 (centres undefined)
inactive: BT-549 breast 27.4% | MDA-MB-435 melanoma 54.5% | SW-620 colon 77.7% | MCF7 breast 45.9% | HCT-116 colon 40.4% | HCC-2998 colon 68.3% | KM12 colon 57.7%
active: T-47D breast 9.09%

COc1ccc(-c2ccc(-c3ccc(C(=N)N)o3)o2)cc1
inactive: T-47D breast 26.7% | BT-549 breast 59.6% | SW-620 colon 12.9% | MCF7 breast 10.4% | KM12 colon 11%
active: MDA-MB-435 melanoma -65.4% | HCT-116 colon -5.19% | HCC-2998 colon -48.7%

Cn1ncc(CC(=O)O)c1-n1nnc2cc(Cl)ccc2c1=O
inactive: T-47D breast 102% | BT-549 breast 102% | MDA-MB-435 melanoma 92.7% | SW-620 colon 103% | MCF7 breast 110% | HCT-116 colon 99.5% | HCC-2998 colon 107% | KM12 colon 102%

Cn1cc(-c2csc(-c3cn(CCO)c4ccc(F)cc34)n2)c2cccnc21
active: T-47D breast 9.75% | MDA-MB-435 melanoma 1.7%
inactive: BT-549 breast 52.8% | SW-620 colon 29.8% | MCF7 breast 34.9% | HCT-116 colon 35.8% | HCC-2998 colon 64.1% | KM12 colon 30.6%

CC(=O)OCC(=O)O[C@@H]1C[C@]2(C(C)C)O[C@@]1(C)[C@@H]1CC[C@@H](C)[C@H]1[C@@H]2OC(=O)/C=C/c1ccccc1
inactive: T-47D breast 48.6% | MDA-MB-435 melanoma 95% | SW-620 colon 104% | MCF7 breast 77.8% | HCT-116 colon 81.5% | HCC-2998 colon 101% | KM12 colon 90.2%
active: BT-549 breast 2.51%

COc1cccc2cc(N(C)c3ncnc4ccccc34)ccc12
inactive: T-47D breast 59.1% | BT-549 breast 32.3% | MDA-MB-435 melanoma 16.6% | SW-620 colon 20.5% | HCC-2998 colon 21.2%
active: MCF7 breast 6.28% | HCT-116 colon 8.07% | KM12 colon 5.11%

CCN(CC)CCCNC(=O)c1c2c(n3ccccc13)C(=O)c1ncccc1C2=O
active: T-47D breast -64.4% | BT-549 breast -6.67% | MDA-MB-435 melanoma -58.7% | SW-620 colon -47% | MCF7 breast -52.9% | HCT-116 colon -70.5% | HCC-2998 colon -72.5% | KM12 colon -13.2%

COc1ccc(-c2cn(Cc3ccc4c(Br)cc(Br)c(O)c4n3)nn2)cc1
inactive: T-47D breast 65.1% | BT-549 breast 111% | MDA-MB-435 melanoma 89% | SW-620 colon 75.4% | MCF7 breast 67.4% | HCT-116 colon 77.8% | HCC-2998 colon 101% | KM12 colon 99.4%

C(CCCSC1=NCCN1)CCSC1=NCCN1
inactive: T-47D breast 101% | BT-549 breast 112% | MDA-MB-435 melanoma 103% | SW-620 colon 98.2% | MCF7 breast 97.5% | HCT-116 colon 90.7% | HCC-2998 colon 103% | KM12 colon 113%

O=C(O)c1cc2ccccc2s1
inactive: T-47D breast 91.9% | BT-549 breast 108% | MDA-MB-435 melanoma 104% | SW-620 colon 103% | MCF7 breast 111% | HCT-116 colon 105% | HCC-2998 colon 107% | KM12 colon 108%

CN(C)c1ccc(/C=N/NC(=O)CSc2nc3sc4c(c3c(=O)n2-c2ccccc2)CCCCC4)cc1
active: HCT-116 colon 7.89%
inactive: T-47D breast 61.5% | BT-549 breast 71.2% | MDA-MB-435 melanoma 33.2% | SW-620 colon 27.2% | MCF7 breast 35% | HCC-2998 colon 39.4% | KM12 colon 38.5%

CNC(=O)c1cc(Oc2ccc3nc(NC(=O)c4cc(C(F)(F)F)cc(C(F)(F)F)c4)sc3c2)ccn1
active: T-47D breast 0.372% | MCF7 breast 9.82%
inactive: BT-549 breast 11.4% | MDA-MB-435 melanoma 12.1% | SW-620 colon 40.2% | HCT-116 colon 12.4% | HCC-2998 colon 35.2% | KM12 colon 15.5%

N/C(=N\c1nc2ccccc2s1)NC(=O)Nc1ccccc1
inactive: T-47D breast 39.4% | BT-549 breast 49.5% | SW-620 colon 24.7% | MCF7 breast 16.6% | HCT-116 colon 17.1% | HCC-2998 colon 62.7% | KM12 colon 25.4%
active: MDA-MB-435 melanoma 2.22%

CN1CCN(CC(=O)N(C)c2ccc(N=C(c3ccccc3)c3c(O)[nH]c4ccc([N+](=O)[O-])cc34)cc2)CC1
inactive: T-47D breast 89.7% | BT-549 breast 64.4% | MDA-MB-435 melanoma 23.5% | SW-620 colon 48.4% | MCF7 breast 21.9% | HCT-116 colon 24% | HCC-2998 colon 78.7% | KM12 colon 13.1%

COc1ccc(C(=O)C2OC3=C(C(=O)CC(C)(C)C3)C2c2cccc(Oc3ccccc3)c2)cc1 (centres undefined)
inactive: T-47D breast 76% | BT-549 breast 92.1% | MDA-MB-435 melanoma 90.8% | SW-620 colon 93.6% | MCF7 breast 89.3% | HCT-116 colon 84.6% | HCC-2998 colon 113% | KM12 colon 94.6%

CC(=O)CC(=O)c1ccccc1.[Cu+2]
inactive: T-47D breast 93.2% | BT-549 breast 114% | MDA-MB-435 melanoma 105% | SW-620 colon 103% | MCF7 breast 75.1% | HCT-116 colon 97.7% | HCC-2998 colon 107% | KM12 colon 98.2%

Nc1nc(N)c2c(n1)NC(c1cccc(Nc3ccnc4cc(C(F)(F)F)ccc34)c1)CC(c1ccc(Cl)cc1)=N2 (centres undefined)
active: MDA-MB-435 melanoma -24.8%
inactive: T-47D breast 73.7% | BT-549 breast 114% | SW-620 colon 25.6% | MCF7 breast 16.1% | HCT-116 colon 15.1% | HCC-2998 colon 51.8% | KM12 colon 21.3%

O=C1C(c2c(O)[nH]c3ncccc23)=Nc2ccccc21
inactive: T-47D breast 48.4% | BT-549 breast 70.6% | MDA-MB-435 melanoma 92.9% | SW-620 colon 102% | MCF7 breast 41% | HCT-116 colon 48.5% | HCC-2998 colon 25.3% | KM12 colon 69.5%

CCOc1ccccc1NC(=O)CCC(=O)OC
inactive: T-47D breast 88.7% | BT-549 breast 106% | MDA-MB-435 melanoma 102% | SW-620 colon 104% | MCF7 breast 90.4% | HCT-116 colon 97.5% | HCC-2998 colon 99.5% | KM12 colon 100%

CC1=C(C(=O)c2ccccc2)C(c2ccc3c(c2)OCO3)NC(=S)N1 (centres undefined)
inactive: T-47D breast 67.9% | BT-549 breast 50.6% | SW-620 colon 24.2% | MCF7 breast 22% | HCT-116 colon 20.1% | HCC-2998 colon 62.2% | KM12 colon 20%
active: MDA-MB-435 melanoma -49.5%

COc1ccc(Cn2cc(C(=O)N=Nc3c(O)[nH]c4ccc(Br)cc34)nn2)cc1
inactive: T-47D breast 106% | BT-549 breast 111% | MDA-MB-435 melanoma 101% | SW-620 colon 107% | MCF7 breast 86.3% | HCT-116 colon 77% | HCC-2998 colon 98.5% | KM12 colon 104%

O=C(COc1ccc(/C=C2\Oc3ccccc3C2=O)cc1)Nc1nccs1
inactive: T-47D breast 115% | BT-549 breast 115% | MDA-MB-435 melanoma 69.4% | SW-620 colon 110% | MCF7 breast 75.6% | HCT-116 colon 94.5% | HCC-2998 colon 97.7% | KM12 colon 69.7%

O=C(CNc1ncco1)Nc1ccc(S(=O)(=O)c2ccc(NC(=O)CNc3ncco3)cc2)cc1
inactive: T-47D breast 29.3% | BT-549 breast 43.9% | MCF7 breast 18.9% | HCC-2998 colon 76.4% | KM12 colon 94.8%
active: MDA-MB-435 melanoma 3.01% | SW-620 colon -82% | HCT-116 colon -80.7%

Cc1cc(C)n(C(=O)CSc2nc3sc4c(c3c(=O)n2-c2ccccc2)CCCCC4)n1
inactive: T-47D breast 89.9% | BT-549 breast 100% | MDA-MB-435 melanoma 105% | SW-620 colon 102% | MCF7 breast 95.1% | HCT-116 colon 104% | HCC-2998 colon 109% | KM12 colon 105%
